Data from ChEMBL document CHEMBL3988442, “University of Dundee, Small-Polar-MMV Screening Library” (2021).
About 13,000 (27%) of roughly 48,000 compounds showed an effect of 50% or more. The list shows a part of the results.

system: Wolbachia pipientis; assay: Anti-Wolbachia Cell-Based Screen; type: functional; set-up: scale not given: in the data most compounds retested in dose-response had high values; conditions: 5 µM

Compound	Percent Effect [%]
Cc1nnc(CSc2ccccn2)o1	-5.067
CC(O)CN1CCN(Cc2cccc(C#N)c2)CC1 (configuration not stated)	-5.978
Cc1noc(C)c1CN1CCC2(CC1)C(c1ccccc1)CC(=O)N2C.O=C(O)C(F)(F)F (configuration not stated)	90.48
Cc1ccc(-c2nnc([C@H]3CCN(C4CCC4)C3)o2)cc1	10.26
Cc1[nH]c2c(C)ccc(C)c2c1CC(=O)NCc1csc(N(C)C)n1	-37.05
CC(C)NC(=O)c1nc(Cn2c(C(F)F)nc3ccccc32)no1	117.9
Cn1ncc2c(N3CCN(CCC(N)=O)CC3)nc(C3CCCC3)nc21	3.18
O=C(NCc1cccnc1)c1nc2c(s1)CCCN2c1ncccn1	-3.859
COc1cccc(COCC(=O)N2CCCC(N3CCCC3)CC2)c1 (configuration not stated)	-3.543
CN(CCO)Cc1nnc(C2CCN(C(=O)CN3CCCC3)CC2)n1C	-20.27
COc1cccnc1NC(=O)COC1CCCC1	13.24
CCc1c(C)nc2n(c1=O)CC(C(=O)Nc1ccccc1C)CS2 (configuration not stated)	112.9
Cc1nccn1CCCC(=O)Nc1nc(C(C)C)nn1C	-14.12
Cc1nn(C)c(Cl)c1C1CCCN1C(=O)c1cnn(C)c1C1CC1 (configuration not stated)	93.32
COCc1nc2cc(NCc3ccc(CO)o3)ccc2o1	-0.637
COC(=O)CNC(=O)CC1COc2ccc(C(=O)N(C)C)cc2N1C (configuration not stated)	-21.78
Cc1cc(=O)n(C)cc1NC(=O)Cc1cccc(Cl)c1	5.962
O=C(NCC1(O)CCSC1)c1ccoc1 (configuration not stated)	12.35
Cn1ccc(C(=O)NC2CCN(c3ncccn3)CC2)cc1=O	3.49
O=C(O)C(F)(F)F.O=C1N(CC2CC2)CCC12CCN(Cc1ccoc1)CC2	112.5
CCC(=O)Nc1cc(Cl)ccc1C(=O)N(C)Cc1noc(CC)n1	-2.438
CC(C)CO[C@@H]1CC[C@H]2[C@H]1OCCN2S(=O)(=O)C1CC1	103.9
CC[C@@]1(O)CCN(C(=O)c2ccc(OC(F)F)cc2)C[C@H]1O	-4.955
CN(C)c1ccc(C2CCN(c3cnccn3)CC2)nc1	110.3
Cc1cccc(CN2C[C@@H]3CN(C(=O)c4ccsc4)C[C@@H]3C2=O)n1.O=C(O)C(F)(F)F	-3.63
Cc1nccc(NCc2cncc3c2CCN(CC2CC2)C3)n1.Cl.Cl	94.72

Compound	Percent Effect [%]
Cc1noc(C)c1CNC(=O)Nc1ccc(N2CCSCC2)cc1	101.4
CN1CC(NC(=O)CCCc2cc(Cl)sc2Cl)CCC1=O (configuration not stated)	-9.281
COCc1nc(CNc2cccc(-c3csc(C)n3)c2)cs1	-8.53
CN(CCCc1nccn1C)C(=O)C1CCN(C(=O)C2CC2)CC1	15.41
CS(=O)(=O)NCCNC(=O)c1cnc(-c2ccccc2)nc1	5.162
COC(=O)c1ccc(Cn2cccc(C(F)(F)F)c2=O)c(OC)c1	9.312
COc1nn(C)c2c1CCCN(C(=O)c1cnccn1)C2	102.6
CCNC(=O)N1C[C@@H]2OCC(=O)N(C)[C@@H]2C1	-7.352
Cc1ccn(-c2ccc(NCc3ccccc3F)nn2)n1	-4.619
CN1CCC(N(Cc2ccccc2F)C(=O)NCc2ccncc2)CC1	10.43
CC(C)c1cccc(CSc2nnc(CN3CCCC3=O)o2)n1	6.014
CN(C)CC(O)Cn1cc(NCc2ccc(Br)cc2)cn1 (configuration not stated)	110.4
O=C(O)C(F)(F)F.O=C(O)C(F)(F)F.O=C(c1ccc(F)cc1)N1CCN2C[C@H](Oc3cccnc3)C[C@H]2C1	-2.866
Cc1ncsc1CN1C[C@@H](OCC(=O)N(C)C)[C@H]2OCCC[C@H]21.O=C(O)C(F)(F)F	-4.628
O=C(Nc1cnc(N2CCOCC2)nc1)c1ccc(C(F)(F)F)cc1	-14.92
O=C1CCCN1CCc1nc(-c2ccsc2)no1	3.312
CC(=O)N1CC[C@H]2C(=O)N(c3ccsc3)CCO[C@H]2C1	-22.82
CCOCc1cnc2n1CCN(C(=O)Cc1ccccn1)C2C.O=C(O)C(F)(F)F (configuration not stated)	-0.9872
Cc1noc(C)c1C(=O)NCc1ccc(N2CCOC(C)C2)nc1 (configuration not stated)	6.815
COc1cccc(C(O)CN2CCN(C(=O)c3ccsc3)CC2)c1 (configuration not stated)	4.323
O=C([C@H]1CCCO1)N1CCN(Cc2cccnc2)c2ncccc2C1	109.6
O=C(Nc1ccccc1)C1=NOC2(CCCN(C(=O)C3CCCC3)C2)C1 (configuration not stated)	104.4
CNC(=O)CS(=O)(=O)Cc1coc(-c2ccc(OC)cc2)n1	-17.74
COCC(=O)N1CC[C@@H]2O[C@@H](COCC3CCOCC3)CC[C@@H]21	-13.21
CCc1nc(N2CCCC(CO)(CCOC)C2)ncc1C (configuration not stated)	2.131
Cc1nc(CNC(C(=O)N2CCOCC2)C(C)C)no1 (configuration not stated)	-7.712

Compound	Percent Effect [%]
Cn1ccnc1C(O)(CCNCc1ccco1)C(F)(F)F (configuration not stated)	-13.62
O=C(O)C(F)(F)F.O=C(O)[C@]12CCCN(Cc3ccco3)C[C@H]1CN(c1ncccn1)C2	0.3269
Cc1ccccc1-c1cncc(C2CCN(C3CCOCC3)CC2)n1	110.9
CC(NCCN1CCN(C(=O)C2CCCC2)CC1)c1ccccn1 (configuration not stated)	4.295
Cc1nc(C)c(C)c(N2C[C@@H](CN3CCCN(C)CC3)[C@@H](CO)C2)n1	1.463
CNS(=O)(=O)c1ccc(CN2CCC(c3ccncc3)CC2)cc1	-2.48
COCCO[C@@H]1CCN(C(=O)c2ccc(C)o2)[C@@H]1Cc1cnn(C)c1	-2.237
Cc1[nH]nc2ncc(C(=O)N3CCN(CC(O)C(C)(C)C)CC3)cc12 (configuration not stated)	-16.51
Cc1c(C(=O)N(C)CC(F)(F)F)nnn1-c1ccccc1Cl	-1.465
COCC(O)CN1CCC(NC(=O)c2cscc2C)CC1 (configuration not stated)	-6.433
CCc1ccc(C(=O)NC(C)c2ccc(S(C)(=O)=O)c(F)c2)o1 (configuration not stated)	2.681
COc1ccc(C)cc1CN1CCC(c2cc3ncccc3cn2)CC1.Cl	107
CC(=O)N1CCOC(c2c(C(=O)NC(C)(C)C)sc3ccccc23)C1 (configuration not stated)	161.4
COCCNc1nc(C2CCCC2)nc2c1CCNCC2	12.56
C=C(C)COc1ccccc1CN1CCC(C(=O)NCC)C1 (configuration not stated)	91.68
COc1cc(-c2noc(C(CC(C)C)N3CCCCC3=O)n2)ccn1 (configuration not stated)	-8.352
CCCN(C(=O)c1cccnc1)c1nc2c(s1)CCc1c-2cnn1C	53.11
CN(Cc1nc2c(cnn2C)c(=O)[nH]1)Cc1ccccc1Cl	-1.712
COCC(C)NC(=O)NCCc1cccc(OC)c1O (configuration not stated)	-7.103
CS(=O)(=O)N1CC(c2ccnc(Nc3ccccn3)n2)C1	102.3
Cc1nc(CN2CCC(CNC(=O)CCC3CCCC3)CC2)oc1C	-6.137
CCOc1c(Cl)cc(/C=C/c2ncc(C(=O)O)s2)cc1OC	82.8
COCCN1CC(c2nc(CSC)no2)CCC1=O (configuration not stated)	7.021
CC1CCCCN1CCNC(=O)c1ccccc1N1CCOCC1 (configuration not stated)	19.03
CCN(CC)S(=O)(=O)CCNc1ncnc2cc(F)c(F)cc12	0.3954
CCOC(=O)COc1ccc(C(C)=O)c(O)c1	95.41

Compound	Percent Effect [%]
O=C(CCc1ccccn1)NC1CCN(c2cccc(Cl)c2)C1 (configuration not stated)	3.633
c1csc(CN2CC[C@H]3O[C@@H](COCC4CC4)CC[C@H]32)c1	-24.01
COCCC1(C(=O)O)CCCN(c2cc(C)c3ccccc3n2)C1 (configuration not stated)	-9.375
Cc1cnn(CCNCC(=O)NCC2(c3ccccc3)CC2)c1	75.55
Cc1ccccc1CN1CCC[C@H]1c1nc(-c2cncnc2N)no1	-17.12
COC(=O)NCC(=O)NCC(C)(C)c1cccc(C(F)(F)F)c1	-0.4386
CCS(=O)(=O)CC(C)NC(=O)N(C)Cc1cc(Cl)cn1C (configuration not stated)	-1.914
COc1ccc(CNC(Cn2cncn2)c2ccccc2)cc1C (configuration not stated)	-2.513
CN(C)Cc1noc2c1CN(Cc1ccsc1)CC2.O=C(O)C(F)(F)F.O=C(O)C(F)(F)F	-7.7
CCN1CCN(C(=O)c2[nH]c3ccccc3c2Cl)[C@H]2CS(=O)(=O)C[C@H]21	2.793
CS(=O)(=O)NC1CCCN(Cc2ccc(OCc3ccccn3)cc2)C1 (configuration not stated)	2.735
NC(=O)N1CCCC(C(=O)NCCOc2ccc(F)cc2F)C1 (configuration not stated)	-7.563
NS(=O)(=O)c1ccc(NCc2ccccc2F)cc1C(F)(F)F	-7.773
Cc1cc(CNC(=O)C2CCN(CC(N)=O)CC2)cc(C)n1	2.597
CCOc1ncccc1CNC(=O)N1CCCC1c1ccncc1 (configuration not stated)	0.3129
O=C(c1cn[nH]c1)N1CCC2(CCCN(Cc3ccc(F)c(F)c3)C2)C1 (configuration not stated)	-7.691
CCn1ncc(Cn2cc(Cl)c(N)n2)c1C	0.6319
O=C(NCC1CC1)c1ccc(NC(=O)c2ccco2)cc1	109.6
CCc1nc(C2CCCN2C(=O)CCc2nc(C3CC3)no2)no1 (configuration not stated)	115.8
CC(C)N(Cc1cccc(Cl)c1)Cc1nnsc1Cl	2.005
Cn1cc(C(=O)Nc2ccc3c(c2)CN(C(=O)C2CC2)CC3)nn1	116.9
COCCN(C)C(=O)c1ccccc1-n1cccn1	3.962
CCOCCC(=O)N(Cc1ccncc1)C(C)CC (configuration not stated)	-2.407
N[C@@H](C(=O)N1CCN(c2ccccc2Cl)C(=O)C1)c1ccccc1	1.545
